# Measured values: PubChem BioAssay AID686978 (National Center for Advancing Translational Sciences (NCATS), 2013)
# “And” between values parts separate entries of the source, which are not always exact repeats. Equal entries are not always repeated. In all, about 420,000 compounds went through this assay and about 64,000 (15%) were called active. Another 27% or so got no clear call; they are omitted. Only a sample is shown. Values without a mark were called inactive. Calls follow the shape of the dose curve; as a rule, active = well fitted inhibition curve with a large enough effect; inconclusive = small, poorly fitted or top-dose-only effect; inactive = flat fitted curve, though single readings scatter.
# Assay: qHTS for Inhibitors of human tyrosyl-DNA phosphodiesterase 1 (TDP1): qHTS in cells in absence of CPT; also: nearly all actives have a fitted effect of over 55% in size
# Conditions: DT40 Tdp1-/- hTDP1 cells, no CPT, ATP luminescence, 48 h; activity change, negative = growth inhibition: at 46.2 µM (top of the series)
# Outline: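 Compound effects on proliferation are scored in DT40 Tdp1-/-;hTDP1 cells in the absence of CPT. ATP levels (CellTiter-Glo luminescence) are recorded after a ≥48 hr, 37 °C incubation.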
# % is scaled to controls: 0 for no effect and ±100 for the full control effect; potency is read from the fitted curve at half-maximal effect.
SMILES,"activity change, negative = growth inhibition [%]",Potency
COc1cc(OC)c(C(=O)NNC(=O)c2ccc(NS(=O)(=O)c3cccs3)cc2)cc1OC,3.62,
NC(=O)c1ccsc1NC(=O)COC(=O)COc1ccc(C=O)cc1,14.7,
COC(=O)Nc1nc2ccc(Sc3ccccc3)cc2[nH]1,,517 nM (active) and 286 nM (active)
CCOc1ccc(-c2nonc2NC(=O)c2oc3ccc(CC)cc3c2C)cc1,,20.6 µM (active)
CCOc1ccc(-c2nonc2NC(=O)c2oc3ccc(C)cc3c2C)cc1OCC,-16.5,
CCOC(=O)CSc1nccc(N(C)C)c1C#N,1.31,
O=S(=O)(c1ccc(F)cc1)N1CCN=C1SCc1cccc(F)c1,-19.7,
NN=C(NN=Cc1ccccc1)c1ccccc1,,20.6 µM (active)
O=C(O)c1cc2ccccc2c(=O)s1,-6.59,
Cc1cccc(NC(=S)NC(=O)c2ccc(Br)o2)c1,-27.5,
CC[C@]12c3[nH]c4cc(CCC(=O)N(C)C)ccc4c3CCN1C(=O)[C@@H](CC(=O)NCCCn1ccnc1)C[C@@H]2C(=O)N1CCN(C(=O)C2CC2)CC1,0.652,
Cc1cc(C)c(C)c(S(=O)(=O)Nc2cccnc2)c1C,-12.7,
O=C(COC(=O)CNC(=O)c1ccco1)Nc1ccc(F)cc1,3.34,
O=C(O)c1ccc(Nc2nc(-c3ccccc3)c3cc(Br)ccc3n2)cc1,-23.2,
CCOc1ncccc1C(=O)OCC(=O)N1c2ccccc2CC1C (stereo unspecified),-1.22,
CC(C)c1ccc(S(=O)(=O)N2CCC3(CC2)OCCO3)cc1,-21.3,
O=C(CSc1nc2ccccc2o1)N1CCN(c2ccccc2)CC1,-26.2,
CCOc1ccc(N/C(N)=N/c2nc(C)c(C)c(=O)[nH]2)cc1,-1.43,
CCC(CC)c1nnc(NC(=O)/C=C/c2ccco2)s1,-3.52,
C[C@@H]1CCCCO[C@H](CN(C)Cc2ccccc2)[C@@H](C)CN([C@H](C)CO)C(=O)c2cc(NS(=O)(=O)c3ccc(Cl)cc3)ccc2O1,,16.4 µM (active)
O=C1CSC(=S)N1c1ccc(Cl)c(Cl)c1,-2.25,
C/C(=N\NS(=O)(=O)c1ccc(Cl)cc1)c1ccc(NC(=O)c2ccco2)cc1,-12.3,
O=C(CN1C(=O)COc2ccc(Cl)cc21)N1CCOCC1,7.52,
Cc1c(C(=O)NCc2ccccc2)cnn1-c1ccccc1,-3.89,
Cc1ccn2c(-c3csc(Nc4ccc(C(=O)O)cc4)n3)c(C)nc2c1,-20.6,
Cc1cccc(C(=O)Nc2ccc(CC(=O)O)cc2)c1,-5.82,

SMILES,"activity change, negative = growth inhibition [%]",Potency
CCn1nccc1C(=O)Nc1ccc(Cl)c(Cl)c1,-15.9,
CC(C)(C)n1nnnc1C(c1ccc2ncccc2c1)N1CCSCC1 (stereo unspecified),-4.42,
CCOC(=O)N1CCC(NC(=O)CCc2cn(C)c3ccccc23)CC1,-15.3,
Cc1cc(S(=O)(=O)NC2CCCC2)ccc1-n1cnnn1,-3.77,
NC(=O)C1(Nc2ccccc2Cl)CCCC1,3.37,
COC(=O)c1ccc(C(=O)OC)c(NC(=S)N2CCCCC2)c1,0.473,
CCOC(=O)N1CCN(CC(=O)c2c(C)[nH]c3ccccc23)CC1,,18.4 µM (active)
O=S1(=O)CC(N2CCN(CCO)CC2)CN1Cc1cn(Cc2ccc(Cl)cc2)nn1 (stereo unspecified),-19.6,
Cc1ccc([C@@H]2CC(=O)[C@@H]3CN(S(=O)(=O)c4ccc(C)cc4)[C@H](c4ccccc4F)C[C@@H]3N2S(=O)(=O)c2ccc(Cl)cc2)cc1,-6.21,
Cc1csc[n+]1CCC1CCCCC1,,10 µM (active)
O=C(O)/C=C/C(=O)NNc1ccc([N+](=O)[O-])cc1,,18.4 µM (active)
Cc1cc(C)nc(N/N=C/c2ccncc2)n1,1.16,
CC(C)CNS(=O)(=O)c1ccc(C(=O)Nc2ccc3c(c2)OCO3)cc1,-21.9,
CC(=O)Nc1ccc(S(=O)(=O)N2CCN(CCCOc3cc(C)ccc3C)CC2)cc1,,18.4 µM (active)
O=C(Nc1nnc(-c2ccc(Cl)cc2)o1)c1ccccc1Br,,18.4 µM (active)
Cc1ccc(S(=O)(=O)N(CC(=O)Nc2cccc([N+](=O)[O-])c2)Cc2ccc(Cl)cc2)cc1,,25.9 µM (active)
CC1(C)Cc2cccc(OCC(N)=O)c2O1,8.49,
O=C(Nc1ccc(Cl)cc1)c1ccsn1,-26,
O=S(=O)(NCCS(=O)(=O)N1CCN(c2ccccc2)CC1)c1ccc(F)cc1,-13.9,
COc1cc(CN2CCNC(=O)C2CC(=O)NCCc2ncccc2C)cc(OC)c1 (stereo unspecified),-16,
COc1ccc(N2CCN(C(=O)c3cccs3)CC2)cc1,-6.89,
Cc1ccccc1NC(=O)CSc1ccc2nnc(-c3ccccn3)n2n1,-11.4,
S=c1[nH]c(-c2cccs2)cn1-c1ccccc1,-13.3,
CC(=O)Nc1ccc(C(=O)CSc2nnc(Cc3ccccc3)o2)cc1,-11.9,
COCCNC(=O)c1ccc(Cn2c(SCC(=O)NCC3CCCO3)nc3ccc(Br)cc3c2=O)cc1 (stereo unspecified),2.84,
